# Assay results taken from the supplement of paper PMC9588786.
# Structures can show the parent of a compound that is named as a salt. ± gives the standard deviation of the averaged measurements.
# System: HT-1080
# Assay: relative cell viability with RSL3 co-treatment (fraction of control); higher = stronger protection from RSL3-induced ferroptosis (higher viability)
# Details: 10 µM
# 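Also: viability read as CCK-8 absorbance at 450 nm in cells co-exposed to the GPX4 inhibitor RSL3, relative to a 0.01% DMSO vehicle control.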
row,SMILES,relative cell viability
1,CNS(=O)(=O)C[C@H]1CC[C@H](N(C)c2[nH]cnc3nccc2-3)CC1 [Oclacitinib],0.927 ± 0.075
2,O=C(Nc1ccc(-c2ccnc(Nc3ccc(N4CCOCC4)cc3)n2)cc1)C1CCCN1 (stereo not drawn),0.443 ± 0.1
3,CCCNC(=O)Nc1ccc(Oc2ncnc3cc(OC)c(OC)cc23)cc1Cl,0.757 ± 0.42
4,COc1ccc(F)c(F)c1C(=O)c1cnc(NC2CCN(S(C)(=O)=O)CC2)nc1N,0.577 ± 0.15
5,COC(=O)c1ccc2c(c1)NC(=O)/C2=C(\Nc1ccc(N(C)C(=O)CN2CCN(C)CC2)cc1)c1ccccc1 [Nintedanib (BIBF 1120)],0.9 ± 0.12
6,CCc1ccc(/C=C2/SC(=S)NC2=O)cc1,0.62 ± 0.087
7,C[C@H](NC(=O)/C(C#N)=C/c1cccc(Br)n1)c1ccccc1,0.807 ± 0.13
8,O=C(/C=C/c1ccc2ccccc2n1)c1ccncc1,0.64 ± 0.075
9,O=C(NCCO)c1cccc(-c2cc(Nc3ccc(OC(F)(F)F)cc3)ncn2)c1,0.713 ± 0.13
10,CCOc1cc2ncc(C#N)c(Nc3ccc(F)c(Cl)c3)c2cc1NC(=O)/C=C/CN(C)C [Pelitinib (EKB-569)],0.247 ± 0.081
11,N#Cc1c(O)c2c(-c3ccc(-c4ccccc4O)cc3)csc2[nH]c1=O,0.793 ± 0.046
12,O=C(Nc1cccc(Cl)c1)Nc1ncc(CCNc2ncnc3ccsc23)s1 [SNS-314 Mesylate],0.217 ± 0.015
13,CC1=C(C(=O)Nc2cc3cn[nH]c3cc2F)C(c2ccc(C(F)(F)F)cc2)CC(=O)N1 (stereo not drawn),0.883 ± 0.084
14,COc1cc(N2CCC(N3CCN(C)CC3)CC2)ccc1Nc1ncnc(Nc2ccccc2S(=O)(=O)C(C)C)n1,0.807 ± 0.023
15,"CC[C@H](CO)Nc1nc(NCc2ccccc2)c2ncn(C(C)C)c2n1 [Roscovitine (Seliciclib,CYC202)]",0.793 ± 0.12
16,C=CC(=O)Nc1cccc(Oc2nc(Nc3ccc(N4CCN(C)CC4)cc3)nc3ccsc23)c1,0.55 ± 0.082
17,CNC(=O)CN1CCC(Oc2cc3c(Nc4cccc(Cl)c4F)ncnc3cc2OC)CC1 [Sapitinib (AZD8931)],0.56 ± 0.095
18,"Cc1[nH]c(/C=C2\C(=O)Nc3ccccc32)c(C)c1CCC(=O)O [Orantinib (TSU-68, SU6668)]",0.903 ± 0.057
19,N=C(N)NC(=N)NCCc1ccccc1 [Phenformin HCl],0.877 ± 0.042

row,SMILES,relative cell viability
1,Cc1[nH]nc2ccc(-c3cncc(OC[C@@H](N)Cc4ccccc4)c3)cc12,0.59 ± 0.02
2,C[C@H]1[C@H](C)CC[C@]2(C(=O)O)CC[C@]3(C)C(=CC[C@@H]4[C@@]5(C)C[C@@H](O)[C@H](O)[C@@](C)(CO)[C@@H]5CC[C@]43C)[C@H]12 [Asiatic Acid],0.58 ± 0.14
3,Cc1c(Cn2c(C)nc3c(C(=O)O)cc(N4CCOCC4)cc32)cccc1C(F)(F)F,0.823 ± 0.045
4,O=C(NCCCNc1nc(Nc2cccc(NC(=O)N3CCCC3)c2)ncc1I)c1cccs1,0.657 ± 0.011
5,CNC(=O)c1cc(Oc2ccc(NC(=O)Nc3ccc(Cl)c(C(F)(F)F)c3)c(F)c2)ccn1 [Regorafenib (BAY 73-4506)],0.483 ± 0.086
6,O=C(c1ccc(/C=C/c2n[nH]c3ccccc23)cc1)N1CCNCC1,0.773 ± 0.076
7,CC[C@@H]1C(=O)N(C)c2cnc(Nc3ccc(C(=O)NC4CCN(C)CC4)cc3OC)nc2N1C1CCCC1,0.553 ± 0.031
8,CCN(CC)CCNC(=O)c1c(C)[nH]c(/C=C2\C(=O)Nc3ccc(F)cc32)c1C [Sunitinib Malate],0.543 ± 0.099
9,Cn1c(=O)c(F)c(Nc2ccc(I)cc2F)c2c(=O)n(C[C@@H](O)CO)cnc21,0.71 ± 0.017
10,Cn1cc(-c2ccc3nnc(C(F)(F)c4ccc5ncccc5c4)n3n2)cn1,0.743 ± 0.04
11,Cc1ccc2nc(NCCN)c3ncc(C)n3c2c1,0.703 ± 0.015
12,C=CC(=O)Nc1cccc(Oc2nc(Nc3ccc(N4CCN(C)CC4)cc3)ncc2Cl)c1,0.337 ± 0.057
13,CNC(=O)c1cc(Oc2ccc(NC(=O)Nc3ccc(Cl)c(C(F)(F)F)c3)cc2)ccn1 [Sorafenib Tosylate],0.317 ± 0.04
14,O=C(NOC[C@H](O)CO)c1ccc(F)c(F)c1Nc1ccc(I)cc1F,0.897 ± 0.032
15,COc1ccc(-c2nc(N3CCOCC3)c3sc(CN(C)c4ncc(C(=O)NO)cn4)cc3n2)cn1,0.577 ± 0.15
16,Cc1c[nH]c2nc(Nc3ccc(N4CCN(C)CC4)c(F)c3)nc(-c3cccc(CC#N)c3)c12,0.123 ± 0.1
17,COc1c(C)c(C(=O)c2ccc(N)c(C(=O)O)c2)n2ccccc12,0.653 ± 0.14
18,Cc1cc(O)c2c(c1)C(=O)c1cccc(O)c1C2=O [Chrysophanic Acid],0.6567 ± 0.0058
19,Cc1cc([C@@H](C)Nc2ccccc2C(=O)O)c2nc(N3CCOCC3)cc(=O)n2c1,0.593 ± 0.18
